# In PubChem BioAssay (NCATS):
# Several values for one entry are separate records, joined by “and”; a condition that tells them apart may be missing. Identical values can stand only once. Records with an inconclusive call do not appear. The list shows a part of the results. Activity calls are given as the source filed them. Unless noted, calls follow the shape of the dose curve; as a rule, active = well fitted curve in the direction sought with a large enough effect; inconclusive = small, poorly fitted or top-dose-only effect, or another doubt; inactive = no such curve, though single readings can be large; an effect the other way counts as inactive or inconclusive.
# How the values were obtained:
# [1] = molecular target: Lysosomal acid glucosylceramidase (Homo sapiens) (UniProt P04062); assay: Glucocerebrosidase-p2 (AID 348; in the data active = potency below about 10 µM; also: potency is read from the fitted curve at half-maximal effect); settings: purified GBA, blue fluorogenic substrate, 40 min
# Lysosomal acid glucosylceramidase (Homo sapiens), sequence (P04062 whole entry, looked up): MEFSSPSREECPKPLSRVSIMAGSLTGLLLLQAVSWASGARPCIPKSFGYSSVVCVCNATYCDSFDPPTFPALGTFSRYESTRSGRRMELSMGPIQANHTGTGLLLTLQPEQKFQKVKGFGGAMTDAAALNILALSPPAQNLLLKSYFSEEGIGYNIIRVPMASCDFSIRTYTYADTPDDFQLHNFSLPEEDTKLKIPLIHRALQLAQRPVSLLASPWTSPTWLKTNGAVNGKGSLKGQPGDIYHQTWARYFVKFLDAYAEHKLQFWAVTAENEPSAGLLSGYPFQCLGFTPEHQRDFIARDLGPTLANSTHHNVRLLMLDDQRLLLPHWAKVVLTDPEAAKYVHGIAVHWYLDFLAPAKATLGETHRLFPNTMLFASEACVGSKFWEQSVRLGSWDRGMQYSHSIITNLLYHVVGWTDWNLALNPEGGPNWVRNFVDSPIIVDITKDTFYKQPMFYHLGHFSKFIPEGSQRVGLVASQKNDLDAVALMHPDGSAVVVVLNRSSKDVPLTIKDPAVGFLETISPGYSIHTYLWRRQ
# In short: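 Normal human glucocerebrosidase (0.2 nM) with blue fluorogenic substrate (80 uM final) in citrate/phosphate pH 5.9 with 10mM sodium taurocholate, 0.01% tween-20; 40 min RT, NaOH/glycine stop; fluorescence Ex 365/Em 440; AC50 from a titration from 0.6 nM upwards.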
# [2] = AP1 Signaling Pathway (AID 357; active = well fitted curve in either direction with a large enough effect, not every such curve was filed as active;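 also: ME-180 reporter cells stimulated with EGF at its EC50 level; % is scaled to controls: 0 for no effect and ±100 for the full control effect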); settings: ME-180 AP-1-bla reporter, EGF-induced, beta-lactamase ratio, 5 h; at 7.69 µM (top of the series) unless noted
# In short: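 Cells are seeded overnight, exposed to compound titrations and an EC50 level of EGF for 5 hours at 37 °C, then loaded with CCF4 dye for 2.5 hours. Beta-lactamase activity under the AP-1 element is read as a blue/green ratio.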
# [3] = NFAT Signaling Pathway (AID 444; active = well fitted curve in either direction with a large enough effect, not every such curve was filed as active;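 also: carbachol stimulus at about its EC50 of 1 µM final; % is scaled to controls: 0 for no effect and ±100 for the full control effect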); settings: Jurkat NFAT-bla M1, carbachol, beta-lactamase ratio, 5 h; at 7.69 µM (top of the series) unless noted
# In short: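 Read-out: CCF4 FRET ratio (460 nm/530 nm) after 1 h RT dye loading, used for %activity and AC50 from titration series. Cells: Jurkat NFAT-β-lactamase/M1 line, treated with compound plus 1 uM carbachol for 5 h, 37 °C.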
# [4] = Stat Signaling Pathway (AID 446; active = well fitted curve in either direction with a large enough effect, not every such curve was filed as active;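 also: ME-180 cervical cancer cells given 40 pM IL-6 alongside compound; SIE-controlled beta-lactamase reporter measured as 460/530 nm FRET emission ratio; % is scaled to controls: 0 for no effect and ±100 for the full control effect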); settings: ME-180 (cervical carcinoma) SIE beta-lactamase reporter, IL-6 stimulated, 5 h; at 7.69 µM (top of the series) unless noted
# In short: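 Emission at 460 and 530 nm (excitation 405 nm) reports SIE-controlled beta-lactamase in ME-180 cells. Cells received compound with 40 pM IL-6 for 5 hrs at 37 C; data scaled between 300 pM IL-6 and 125 nM JAK-inhibitor controls.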
# [5] = molecular target: Glucocorticoid receptor (Homo sapiens) (UniProt P04150); assay: GR-GFP Redistribution (AID 450;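 active = compounds whose dose series gives a full or clear partial fitted curve of increased nuclear translocation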; also: potency is read from the fitted curve at half-maximal effect); settings: U2OS GR-GFP nuclear translocation, laser cytometry, 2 h
# Glucocorticoid receptor (Homo sapiens), sequence (P04150 whole entry, looked up, the tested form may be a part): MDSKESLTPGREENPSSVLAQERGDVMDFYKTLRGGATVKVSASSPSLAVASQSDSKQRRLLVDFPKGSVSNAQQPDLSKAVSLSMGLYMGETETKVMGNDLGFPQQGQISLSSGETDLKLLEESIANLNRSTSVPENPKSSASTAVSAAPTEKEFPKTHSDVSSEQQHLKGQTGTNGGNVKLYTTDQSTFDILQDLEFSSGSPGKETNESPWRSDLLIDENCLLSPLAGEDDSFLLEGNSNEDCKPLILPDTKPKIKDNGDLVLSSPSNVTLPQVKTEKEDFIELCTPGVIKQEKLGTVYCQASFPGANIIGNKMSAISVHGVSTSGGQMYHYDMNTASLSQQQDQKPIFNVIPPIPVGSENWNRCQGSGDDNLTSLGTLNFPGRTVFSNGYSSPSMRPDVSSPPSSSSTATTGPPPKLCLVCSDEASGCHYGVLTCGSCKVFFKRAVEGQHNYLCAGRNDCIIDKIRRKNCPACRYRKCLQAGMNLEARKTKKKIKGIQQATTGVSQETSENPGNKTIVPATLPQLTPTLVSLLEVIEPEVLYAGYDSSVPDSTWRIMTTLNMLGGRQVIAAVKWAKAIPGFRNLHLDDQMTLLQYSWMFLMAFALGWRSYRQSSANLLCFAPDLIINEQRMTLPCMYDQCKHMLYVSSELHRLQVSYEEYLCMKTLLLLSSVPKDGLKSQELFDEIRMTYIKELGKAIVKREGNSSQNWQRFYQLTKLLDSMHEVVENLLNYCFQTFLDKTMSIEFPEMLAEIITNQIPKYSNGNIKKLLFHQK
# [6] = molecular target: Glucocorticoid receptor (Homo sapiens) (UniProt P04150); assay: GR-EFC Redistribution (AID 451; calls by dose curve; also: potency is read from the fitted curve at half-maximal effect); settings: CHO-K1 GR-EFC translocation, beta-gal luminescence, 2 h
# In short: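 Translocation of GR-ED fusion to nuclear EA restores b-gal, read by luminescence after 1 h room-temperature detection. Engineered CHO-K1 biosensor cells, 1,000/well, exposed 2 h at 37 C to titrations up to 46 uM final.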
# [7] = molecular target: Mitogen-activated protein kinase 10 (Mus musculus) (UniProt Q61831); assay: JNK3 AlphaScreen Assay (AID 530; active = well fitted curve in either direction with a large enough effect, not every such curve was filed as active;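 also: kinase came from lysate of stimulated human HepG2 cells; signal reports phosphorylation of biotinylated GST-cJun 1-79 at Ser73 with 10 µM ATP; % is scaled to controls: 0 for no effect and ±100 for the full control effect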)
# In short: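 qHTS titrations with 15 min compound pre-incubation before adding ATP (10 uM final). Read-out: AlphaScreen of Ser73-phosphorylated biotin-GST-cJun using HepG2 lysate JNK3 activated by IL-1β and TNFα.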
# [8] = molecular target: Cytochrome P450 3A4 (Homo sapiens) (UniProt P08684); assay: qHTS Assay for Activators of Cytochrome P450 3A4 (AID 885); also: nearly all actives have a fitted effect of over 65% in size
# Cytochrome P450 3A4 (Homo sapiens), sequence (P08684 whole entry, looked up): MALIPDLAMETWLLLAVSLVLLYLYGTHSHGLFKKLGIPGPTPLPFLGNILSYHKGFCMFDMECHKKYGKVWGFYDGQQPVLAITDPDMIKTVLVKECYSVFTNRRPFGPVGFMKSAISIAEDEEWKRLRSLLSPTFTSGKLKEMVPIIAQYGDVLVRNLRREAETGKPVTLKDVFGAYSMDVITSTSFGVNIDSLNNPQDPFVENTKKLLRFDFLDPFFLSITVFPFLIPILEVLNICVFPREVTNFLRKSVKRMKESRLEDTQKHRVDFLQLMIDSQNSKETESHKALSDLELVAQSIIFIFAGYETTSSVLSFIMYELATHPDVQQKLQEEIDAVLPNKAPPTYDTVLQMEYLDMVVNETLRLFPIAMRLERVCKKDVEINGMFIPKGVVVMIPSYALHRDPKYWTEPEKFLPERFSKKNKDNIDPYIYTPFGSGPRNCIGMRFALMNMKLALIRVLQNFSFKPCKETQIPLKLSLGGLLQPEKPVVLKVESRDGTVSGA
# In short: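 Activators are scored by enhanced luminescence from CYP3A4 conversion of luciferin-PPXE (25uM, equal to KM) to luciferin, after 60 min at RT with an NADPH-regenerating system.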
# [9] = molecular target: Dual specificity protein kinase CLK4 (Homo sapiens) (UniProt Q9HAZ1); assay: qHTS Assay for Inhibitors of CDC-like Kinase 4 (Kinase-Glo Assay) (AID 1770); also: nearly all actives have a fitted effect of over 65% in size; also: potency is read from the fitted curve at half-maximal effect
# Dual specificity protein kinase CLK4 (Homo sapiens), sequence (Q9HAZ1 whole entry, looked up): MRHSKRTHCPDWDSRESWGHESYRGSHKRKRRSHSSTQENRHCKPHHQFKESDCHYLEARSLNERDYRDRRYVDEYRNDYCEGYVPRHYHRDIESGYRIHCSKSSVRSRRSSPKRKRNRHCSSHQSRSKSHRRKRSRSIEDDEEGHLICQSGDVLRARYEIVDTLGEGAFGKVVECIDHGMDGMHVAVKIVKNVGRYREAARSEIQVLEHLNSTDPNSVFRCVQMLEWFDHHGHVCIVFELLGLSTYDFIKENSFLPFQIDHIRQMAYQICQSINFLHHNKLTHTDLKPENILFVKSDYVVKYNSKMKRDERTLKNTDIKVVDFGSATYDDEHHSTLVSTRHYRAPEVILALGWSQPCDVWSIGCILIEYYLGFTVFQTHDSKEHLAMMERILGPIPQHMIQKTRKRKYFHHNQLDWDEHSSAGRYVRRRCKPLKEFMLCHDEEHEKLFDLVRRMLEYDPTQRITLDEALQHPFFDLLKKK
# In short: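 Substrate mix (RS peptide 100 uM, ATP 1 uM) dispensed, compound pinned in, then Clk4 added to 25 nM final. Incubated 4.5 h at RT; Kinase-Glo reagent added, luminescence read after 5 min.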
# [10] = molecular target: Dual specificity protein kinase CLK4 (Homo sapiens) (UniProt Q9HAZ1); assay: qHTS Assay for Inhibitors of CDC-like Kinase 4 (ADP-Glo Assay) (AID 1771); also: nearly all actives have a fitted effect of over 70% in size; also: potency is read from the fitted curve at half-maximal effect
# In short: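 Compounds are pin-transferred onto substrate mix (100 uM RS peptide, 1 uM ATP), then 25 nM Clk4 is added. After 1 hr at room temperature, ADP-Glo reagent runs 45 min, detection reagent 30 min, then luminescence is read.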
# [11] = molecular target: Ubiquitin carboxyl-terminal hydrolase 1 (Homo sapiens) (UniProt O94782); assay: Inhibitors of USP1/UAF1: Pilot qHTS (AID 504865);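 also: rhodamine fluorescence freed from ubiquitin-rhodamine substrate followed over time; top concentration of the series differs between compounds; % is scaled to controls: 0 for no effect and ±100 for the full control effect; nearly all actives have a fitted effect of over 35% in size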
# Ubiquitin carboxyl-terminal hydrolase 1 (Homo sapiens), sequence (O94782 whole entry, looked up): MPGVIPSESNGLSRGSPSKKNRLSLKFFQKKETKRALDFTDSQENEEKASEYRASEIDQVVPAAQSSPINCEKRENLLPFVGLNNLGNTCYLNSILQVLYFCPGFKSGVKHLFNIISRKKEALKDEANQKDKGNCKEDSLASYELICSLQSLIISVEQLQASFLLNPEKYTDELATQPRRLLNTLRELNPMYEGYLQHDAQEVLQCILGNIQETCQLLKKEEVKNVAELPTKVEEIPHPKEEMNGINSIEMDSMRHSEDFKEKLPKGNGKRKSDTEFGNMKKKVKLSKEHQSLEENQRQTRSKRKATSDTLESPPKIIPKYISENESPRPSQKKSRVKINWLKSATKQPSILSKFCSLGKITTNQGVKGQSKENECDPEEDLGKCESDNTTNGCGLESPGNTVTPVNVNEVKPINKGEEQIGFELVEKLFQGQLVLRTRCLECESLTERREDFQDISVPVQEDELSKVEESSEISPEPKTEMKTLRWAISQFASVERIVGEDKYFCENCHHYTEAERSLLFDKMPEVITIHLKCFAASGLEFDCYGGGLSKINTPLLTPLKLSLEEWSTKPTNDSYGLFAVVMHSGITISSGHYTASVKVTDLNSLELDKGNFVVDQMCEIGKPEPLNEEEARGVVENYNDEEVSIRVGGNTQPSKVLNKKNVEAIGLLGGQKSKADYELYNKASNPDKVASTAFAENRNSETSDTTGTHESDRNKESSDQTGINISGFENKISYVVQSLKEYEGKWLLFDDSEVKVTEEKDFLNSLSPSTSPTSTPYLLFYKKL
# In short: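 In 50mM HEPES pH 7.8 containing 0.5mM EDTA, 1mM TCEP, 0.1 mg/ml BSA and 0.01% Tween-20, 1nM USP1/UAF1 is exposed to compound for 15 min, then Ub-Rho (150nM final) is added and fluorescence is read over time.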
# [12] = molecular target: Cytochrome P450 1A2 (Homo sapiens) (UniProt P05177); assay: p450-cyp1a2 (AID 410; calls by dose curve; also: potency is read from the fitted curve at half-maximal effect)
# Cytochrome P450 1A2 (Homo sapiens), sequence (P05177 whole entry, looked up): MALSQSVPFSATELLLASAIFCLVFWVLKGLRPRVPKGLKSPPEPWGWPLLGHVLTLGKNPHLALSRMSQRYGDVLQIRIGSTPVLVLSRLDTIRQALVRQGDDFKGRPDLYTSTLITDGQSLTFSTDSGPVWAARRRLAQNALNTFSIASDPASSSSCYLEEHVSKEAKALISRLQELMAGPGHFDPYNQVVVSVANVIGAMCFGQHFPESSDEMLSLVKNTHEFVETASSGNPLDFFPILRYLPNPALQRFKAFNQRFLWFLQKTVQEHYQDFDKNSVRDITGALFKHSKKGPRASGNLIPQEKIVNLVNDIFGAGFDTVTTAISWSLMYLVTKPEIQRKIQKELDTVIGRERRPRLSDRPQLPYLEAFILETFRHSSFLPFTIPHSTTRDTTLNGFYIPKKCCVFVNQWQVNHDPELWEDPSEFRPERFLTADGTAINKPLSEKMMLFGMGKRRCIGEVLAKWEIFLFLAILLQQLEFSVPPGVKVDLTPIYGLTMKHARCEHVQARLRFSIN
# In short: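 O-Demethylation of luciferin 6' methyl ether by human CYP1A2 is monitored as luciferase luminescence. Substrate sits at Km (100uM); enzyme is 20nM. Values are scaled to 57 uM furafylline as maximal inhibition.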
# [13] = molecular target: Cytochrome P450 3A4 (Homo sapiens) (UniProt P08684); assay: qHTS Assay for Inhibitors and Substrates of Cytochrome P450 3A4 (AID 884); also: potency is read from the fitted curve at half-maximal effect; nearly all actives have a fitted effect of over 50% in size
# In short: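 Luminescent readout of luciferin produced by CYP3A4 (20 nM) dealkylation of Luciferin-PPXE, 25 uM (its KM). NADPH-driven reaction ran 60 min at RT after 10 min compound preincubation; data scaled to 57 uM ketoconazole as 100% inhibition.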
# [14] = molecular target: Dual specificity protein kinase CLK4 (Homo sapiens) (UniProt Q9HAZ1); assay: qHTS Assay for Inhibitors of CDC-like Kinase 4 (ADP-FP Assay) (AID 1795);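 also: recombinant human CLK4 phosphorylating RS repeat peptide at 1 µM ATP; % is scaled to controls: 0 for no effect and ±100 for the full control effect; nearly all actives have a fitted effect of over 60% in size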
# In short: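 Clk4 6.25 nM; RS peptide 100 uM; ATP 1 uM; 25 mM Tris pH 7.5, 10 mM MgCl2; 1 h reaction. ADP detected via antibody/orange tracer FP displacement; TG003 positive control.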
# [15] = Confirmation and Secondary Assay for Modulators of Hemoglobin Beta Chain Splicing at IVS2 654 locus (AID 910);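 also: HeLa cells stably carrying EGFP split by mutant beta-globin IVS2-654 intron; per-well total GFP intensity by laser scanning cytometry after 2-day treatment; % of control where 0% means no effect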
# In short: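 Readout: per-well total peak green fluorescence (488 nm ex, 500–520 nm em) from objects 5–250 µm, reflecting correct splicing of an EGFP-654 reporter. Compounds were applied for 2 days at 37 °C to overnight-plated HeLa EGFP-654 cells; controls were DMSO and 500 nM IVS2-654 PNA.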
# [16] = Confirmation and Secondary Assay for Modulators of Hemoglobin Beta Chain Splicing at IVS2 705 locus (AID 930);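 also: HeLa cells stably expressing the EGFP-705 splicing reporter; GFP fluorescence per well restored by corrected splicing of the IVS2-705 intron in EGFP; % of control where 0% means no effect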
# In short: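 Stable HeLa line with EGFP disrupted by mutant beta-globin intron 2 (705). Overnight attachment, then 2 days of compound at 37C, 5% CO2. Signal: peak GFP intensity summed over objects 5-250 µm.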
# [17] = qHTS Assay for Lipid Storage Modulators (AID 1519; calls by dose curve); settings: Drosophila S3 cells, BODIPY lipid droplet/cell ratio, laser cytometry, cells loaded with oleic acid
# In short: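 Cells seeded at 5,000 per well were treated with compounds over a concentration series and loaded with oleic acid (400 uM, as added). Lipid droplet fluorescence (488 nm excitation, 500-530 nm channel) was read by laser-scanning cytometry and normalized to 20 uM Triacsin C.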
# [18] = molecular target: Vitamin D3 receptor (Homo sapiens) (UniProt P11473); assay: qHTS for Inhibitors of the vitamin D receptor (VDR): Hit Validation in Primary Screen (AID 602199); settings: VDR-coactivator inhibition assay, qHTS confirmation; also: potency is read from the fitted curve at half-maximal effect
# Vitamin D3 receptor (Homo sapiens), sequence (P11473 whole entry, looked up, the tested form may be a part): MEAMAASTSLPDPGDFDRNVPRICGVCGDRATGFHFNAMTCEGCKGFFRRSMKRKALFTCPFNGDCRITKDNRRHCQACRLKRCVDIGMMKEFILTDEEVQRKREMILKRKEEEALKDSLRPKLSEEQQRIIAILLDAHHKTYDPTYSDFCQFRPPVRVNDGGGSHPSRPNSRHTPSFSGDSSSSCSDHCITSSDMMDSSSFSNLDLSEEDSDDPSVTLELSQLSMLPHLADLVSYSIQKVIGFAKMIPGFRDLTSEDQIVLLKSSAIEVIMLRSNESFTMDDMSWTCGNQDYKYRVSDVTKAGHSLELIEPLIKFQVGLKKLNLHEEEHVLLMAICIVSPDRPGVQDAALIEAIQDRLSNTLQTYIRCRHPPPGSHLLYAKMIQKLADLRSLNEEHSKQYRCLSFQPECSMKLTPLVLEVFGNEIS
# In short: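 With 800 nM VDR and 5 uM LG19078 agonist present, compounds were incubated 2 h at ambient temperature with Alexa 647-labelled SRC2-3. Displacement was read as polarization at 620/688 nm.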
# [19] = molecular target: Vitamin D3 receptor (Homo sapiens) (UniProt P11473); assay: qHTS for Inhibitors of the vitamin D receptor (VDR): Hit Validation using a Fluorescein Assay (AID 602200); settings: VDR-coactivator binding, fluorescein fluorescence polarization; also: potency is read from the fitted curve at half-maximal effect
# In short: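 Compounds added to VDR ligand-binding domain (1.5 uM) with agonist LG19078 (5 uM) and 5 nM SRC2-3 fluorescein peptide, final concentrations. After 2 h at ambient temperature, polarization of fluorescein emission (Ex 495 nm/Em 520 nm) measured.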
# [20] = qHTS for Inhibitors of the vitamin D receptor (VDR): Hit Validation using a Texas Red Assay (AID 602201); settings: VDR coregulator binding, Texas Red fluorescence polarization; agonist-bound VDR ligand-binding domain; also: potency is read from the fitted curve at half-maximal effect
# In short: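 After a 2-hour room-temperature incubation, polarization of Texas-Red emission was read (Ex 595 nm/Em 615 nm). Final mix contained 7 nM Texas Red, 1.5 uM VDR-LBD and LG19078.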
# [21] = molecular target: Vitamin D3 receptor (Homo sapiens) (UniProt P11473); assay: qHTS for Inhibitors of the vitamin D receptor (VDR): Hit Validation using a Beta-Lactamase Assay (AID 602202); also: % is scaled to controls: 0 for no effect and ±100 for the full control effect
# In short: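 Beta-lactamase reporter read-out (447 nm emission of cleaved FRET substrate, 2 h) after 18 h compound exposure of HEK293 cells carrying a VDR-GAL4 fusion and UAS reporter, stimulated with LG190178.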
# [22] = molecular target: Cytochrome P450 2D6 (Homo sapiens) (UniProt P10635); assay: Cytochrome P450 family 2 subfamily D member 6 (CYP2D6) small molecule antagonists: luciferase biochemical (cell-free) qHTS assay (AID 1645840; active = well fitted curve in the direction sought with a large enough effect in the repeat runs; an effect the other way counts as inactive or inconclusive; also: % is scaled to controls: 0 for no effect and ±100 for the full control effect; nearly all actives have a fitted effect of over 55% in size)
# Cytochrome P450 2D6 (Homo sapiens), sequence (P10635 whole entry, looked up): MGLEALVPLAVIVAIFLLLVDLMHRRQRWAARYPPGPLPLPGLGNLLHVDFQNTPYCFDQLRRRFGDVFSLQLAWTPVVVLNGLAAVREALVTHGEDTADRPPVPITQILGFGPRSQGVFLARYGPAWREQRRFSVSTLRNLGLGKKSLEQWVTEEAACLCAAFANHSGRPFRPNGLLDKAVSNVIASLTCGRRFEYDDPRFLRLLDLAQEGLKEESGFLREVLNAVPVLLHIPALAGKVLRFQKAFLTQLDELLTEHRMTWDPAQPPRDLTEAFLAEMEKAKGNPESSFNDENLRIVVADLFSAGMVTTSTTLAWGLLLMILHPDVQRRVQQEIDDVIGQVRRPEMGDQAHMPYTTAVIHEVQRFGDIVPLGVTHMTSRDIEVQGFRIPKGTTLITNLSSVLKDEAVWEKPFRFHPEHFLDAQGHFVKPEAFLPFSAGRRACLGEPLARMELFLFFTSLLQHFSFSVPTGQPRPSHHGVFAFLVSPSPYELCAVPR
# In short: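 P450-Glo CYP2D6 system: proluciferin substrate converted by enzyme to luciferin, read by luminescence proportional to activity. Enzyme-substrate mix with compound 10 min at room temperature, then NADPH regeneration 1 h before detection reagent.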
# [23] = molecular target: Cytochrome P450 2C9 (Homo sapiens) (UniProt P11712); assay: Cytochrome P450 family 2 subfamily C member 9 (CYP2C9) small molecule antagonists: luciferase biochemical (cell-free) qHTS assay (AID 1645842; active = well fitted curve in the direction sought with a large enough effect in the repeat runs; an effect the other way counts as inactive or inconclusive; also: potency is read from the fitted curve at half-maximal effect; nearly all actives have a fitted effect of over 55% in size)
# Cytochrome P450 2C9 (Homo sapiens), sequence (P11712 whole entry, looked up): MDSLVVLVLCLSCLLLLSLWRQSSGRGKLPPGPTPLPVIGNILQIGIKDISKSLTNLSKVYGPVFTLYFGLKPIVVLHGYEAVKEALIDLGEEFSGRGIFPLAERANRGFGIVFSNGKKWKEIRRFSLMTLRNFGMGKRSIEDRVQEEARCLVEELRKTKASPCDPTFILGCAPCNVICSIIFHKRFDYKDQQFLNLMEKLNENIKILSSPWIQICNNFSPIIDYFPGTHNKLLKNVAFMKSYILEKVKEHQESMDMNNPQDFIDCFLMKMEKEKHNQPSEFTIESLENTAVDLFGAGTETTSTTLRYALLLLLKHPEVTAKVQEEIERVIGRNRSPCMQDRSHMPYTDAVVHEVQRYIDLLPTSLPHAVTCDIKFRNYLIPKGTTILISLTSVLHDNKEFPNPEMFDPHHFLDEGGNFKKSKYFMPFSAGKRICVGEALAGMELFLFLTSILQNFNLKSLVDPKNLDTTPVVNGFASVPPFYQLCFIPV
# In short: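 P450-Glo CYP2C9 system: proluciferin substrate with enzyme in mix containing 0.4% BSA, 10 min at room temperature, then NADPH regeneration solution added and incubated 1 h at 37C. Detection reagent stopped reaction; luminescence read after 20 min as RLU.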
structure (smiles),measurement,setting,value
COc1ccccc1CNc1cc(-c2ccccc2Cl)ncn1,Potency,[1],> 11.4 µM (inactive)
same,"activity change, negative = inhibition",[2],-13.2% (inactive)
same,"activity change, negative = inhibition",[3],0.444% (inactive)
same,"activity, negative = inhibition",[4],-1.65% (inactive)
same,Potency,[5],> 46 µM (inactive)
same,Potency,[6],> 46 µM (inactive)
same,Potency,[7],inactive
same,Potency,[8],inactive
same,Potency,[9],25.1 µM (active)
same,Potency,[10],15.8 µM (active)
same,Potency,[11],inactive
COc1ccc(CNc2ncncc2-c2c(C)noc2C)c(OC)c1,Potency,[1],> 11.4 µM (inactive)
same,"activity change, negative = inhibition",[2],-10.6% (inactive)
same,Potency,[12],25.1 µM (active)
same,"activity change, negative = inhibition",[3],9.48% (inactive)
same,"activity, negative = inhibition",[4],2.92% (inactive)
same,Potency,[5],> 46 µM (inactive)
same,Potency,[6],> 46 µM (inactive)
same,Potency,[7],inactive
same,Potency,[13],1.26 µM (active)
same,Potency,[8],inactive
same,Potency,[9],inactive
same,Potency,[10],inactive
same,Potency,[14],inactive
same,Potency,[11],inactive
CC(CCC(=O)O)C1CCC2C3C(O)C[C@@H]4CC(O)CC[C@@]4(C)C3CC[C@@]12C (stereo partly drawn),Potency,[15],inactive
same,outcome,[16],inactive
same,"activity change, negative = inhibition",[17]; at 57.5 µM (top of the series),1.17% (inactive) and 5.02% (inactive)
same,max response,[17]; measured here: cell count channel max response,13% and 15.4%
same,max response,[17]; measured here: lipid channel max response,15% and 25.1%
same,Potency,[11],inactive
CCOc1ccc(NC(=O)c2c(NC(=O)Cc3ccccc3)sc3c2CCC(C)C3)cc1 (stereo not drawn),Potency,[18],5.62 µM (active)
same,Potency,[19],8.91 µM (active)
same,Potency,[20],3.55 µM (active)
same,Potency,[21],inactive
CCOC(=O)c1ccc(NC(=O)CSc2nc3c([nH]c4ccccc43)c(=O)n2C)cc1,Potency,[22],inactive
same,Potency,[23],3.01 µM (active)
Cc1nnc(SCC(=O)NCc2ccccc2Cl)c2nn(-c3ccccc3)c(C)c12,Potency,[23],3.01 µM (active)
